From PubChem
CHX counter = affects cycloheximide protein synthesis inhibition readout, counter-screen; cell reporter, cycloheximide protein synthesis inhibition counterscreen; 12% of 300,000 active; max response, %; AID 2314; in the data active = max response mostly above about 13%, no sharp cut-off; inactive = mostly below about 14%; note: read at 38.3 µM for the half of the compounds with a filed dose
SARS PLpro yeast = blocks SARS-CoV papain-like protease in a yeast assay. S. cerevisiae expressing SARS-CoV PLpro, growth rescue. Potency, µM (highest dose often 32.9 µM), most hits filed as activators. 0.19% of 330,000 active. AID 485353; calls by dose curve; note: nearly all actives have a fitted effect of over 55% in size
Shiga inhibitor = Shiga toxin inhibition | AID 2315 | 9.2% of 290,000 active | inhibition, % at 38.7 µM | Vero cells, Shiga toxin protein synthesis inhibition reporter; in the data active = inhibition mostly above about 28%, no sharp cut-off; inactive = mostly below about 43%
AmpC detergent = blocks E. coli AmpC beta-lactamase in detergent assay; Potency, µM (highest dose often 114 µM), most hits filed as inhibitors; AmpC hydrolysis of nitrocefin, absorbance 480 nm, 0.01% Triton; 0.041% of 370,000 active; P00811; AID 485294; note: nearly all actives have a fitted effect of over 25% in size
Target sequence (P00811 whole entry, looked up): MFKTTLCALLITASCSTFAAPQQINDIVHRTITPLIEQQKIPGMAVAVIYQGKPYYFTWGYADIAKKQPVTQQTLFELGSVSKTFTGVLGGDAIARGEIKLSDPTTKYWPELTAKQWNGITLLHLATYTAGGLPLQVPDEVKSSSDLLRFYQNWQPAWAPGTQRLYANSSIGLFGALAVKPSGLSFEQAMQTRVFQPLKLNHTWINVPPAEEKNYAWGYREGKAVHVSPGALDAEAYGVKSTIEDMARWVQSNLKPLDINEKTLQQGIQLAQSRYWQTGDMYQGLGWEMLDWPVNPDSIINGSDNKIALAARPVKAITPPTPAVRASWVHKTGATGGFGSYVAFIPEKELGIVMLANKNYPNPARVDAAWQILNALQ
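AmpC (5.3 nM in the dispensed reagent) in 20 mM phosphate pH 7.0 with 0.01% (detergent screen) or 0.0001% Triton X-100 was preincubated with compounds for 15 min at room temperature. Nitrocefin was then added from an 800 uM solution, and hydrolysis was followed at 480 nm.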
AMA1 RON2 block = inhibitors of Plasmodium falciparum AMA1-RON2 interaction. AlphaScreen AMA1-biotinylated RON2 peptide binding. Potency, µM (series often up to 58.2 µM), actives largely listed as inhibitors. 0.2% of 360,000 active. AID 720542; note: nearly all actives have a fitted effect of over 45% in size
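AMA1 (3D7) with his tag at 25 nM final met compounds first, then biotinylated RON2 peptide at 25 nM; detection used donor plus acceptor beads, 10 µg/mL apiece, read by AlphaScreen after 30 min at room temperature.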
AmpC inh no detg = AmpC beta-lactamase inhibition without detergent. 0.52% of 330,000 active. AmpC nitrocefin hydrolysis, absorbance 480 nm, 0.0001% Triton. AID 485341. Potency, µM (series often up to 57.1 µM), actives largely listed as inhibitors; note: nearly all actives have a fitted effect of over 20% in size
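20 mM phosphate pH 7.0 + 0.01% (detergent screen) or 0.0001% Triton X-100; 5.3 nM AmpC reagent; cpd preinc 15 min RT; nitrocefin (800 uM stock) to start; A480 q20 s × 4 min; Activity was normalised to no-enzyme and no-compound control wells.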
A number is an active result; n = inactive; u = inconclusive; x = no result given; + = active, no number; [ ] = another dose, or the depositor's remark. Many of the other results were omitted from the sample, so hits are more common in it than they were. Unless noted, calls come from the whole dose curve; as a rule, active = well fitted curve in the direction sought with a large enough effect; inconclusive = small, poorly fitted or top-dose-only effect, or another doubt; inactive = no such curve, though single readings can be large; an effect the other way counts as inactive or inconclusive.

SMILES | CHX counter | SARS PLpro yeast | Shiga inhibitor | AmpC detergent | AMA1 RON2 block | AmpC inh no detg
Cc1ccc(NC(=O)N2CCc3ccccc3C2)cc1C | 78 | n | 152 | u | n | n
COCC1CCN(C(=O)c2oc3c(F)cccc3c2C)C1 (centres undefined) | 22.9 | n | 32.7 | n | n | n
Cc1cccnc1NC(=S)Nc1ncccc1C | 31.5 | n | 67.9 | u | n | n
O=C(N/N=C/c1cccs1)C1COc2ccccc2O1 (centres undefined) | n | n | n | n | n | n
Cc1ccc(C(=O)N/N=c2\sc3ccccc3n2C)cc1 | 20 | n | n | n | n | n
Cc1nnc(NC(=O)c2csc3c2CCCC3)s1 | n | x | n | n | x | n
CCn1nnc2cc(C(=O)Nc3ccc(Cl)cc3C)ccc21 | x | x | x | n | x | x
CN(C)/C=C1\SC(=S)N(N2C(=O)C3C4C=CC(C4)C3C2=O)C1=O (centres undefined) | n | n | n | n | n | n
O=C(CN1C(=O)COc2ccc(S(=O)(=O)N3CCCCCC3)cc21)N1CCN(c2cccc(Cl)c2)CC1 | x | x | x | n | x | x
Cc1ccc(NC(=O)c2oc3ccccc3c2NC(=O)C2CCCO2)cc1C (centres undefined) | 42 | n | 100 | n | n | n
COc1ccccc1/C=C/C=N/NC(=O)Cc1cccn1C | n | n | n | n | n | n
O=C(Cn1c(CO)nc2ccccc21)Nc1ccc2c(c1)OCCCO2 | x | n | x | n | n | n
CC1CCc2c(nc3ncnn3c2N2CCN(c3ccccc3F)CC2)C1 (centres undefined) | n | n | n | n | n | n
O=C(O)C1CCN(C(=O)COc2ccc3c4c(c(=O)oc3c2)CCCC4)CC1 | n | n | n | n | n | n
O=C(Cc1ccccc1F)NC1CCCN(Cc2ccc(Cl)cc2)C1 (centres undefined) | n | n | n | n | n | n
O=C(c1ccc(-n2cccn2)cc1)N1CCc2c([nH]c3ccccc23)C1c1ccccn1 (centres undefined) | n | n | n | n | n | n
Cc1ccc(/C=N/NC(=O)c2ccc(Cn3cc([N+](=O)[O-])cn3)o2)cc1 | n | n | 21 | n | n | n
COC(=O)c1scc(C)c1N/N=C(\C)c1ccc(F)cc1 | n | n | n | n | n | n
C/C(=N/NC(=O)c1cnccn1)c1cccs1 | 40 | n | 93 | u | n | n
O=c1[nH]c(S)nc2sc3c(c12)CCCC3 | n | n | n | n | n | n
CCCc1cc(-n2ccnc2C)n2c(nc3ccccc32)c1C#N | x | x | x | x | n | x
Cn1c(/C(C#N)=C/c2cccc(O)c2)nc2ccccc21 | 43 | n | n | n | n | n
COc1ccc2nc(N(Cc3cccnc3)C(=O)COc3ccccc3)sc2c1 | x | x | x | n | x | x
CC(C)C(C)NC(=O)COc1ccc(Sc2ccc(OCC(=O)NC(C)C(C)C)cc2)cc1 (centres undefined) | n | n | n | n | n | n
COc1cc2c(cc1OC)C(C)N(C(=O)c1cc3ccccc3o1)CC2 (centres undefined) | n | n | n | n | n | n
SMILES | CHX counter | SARS PLpro yeast | Shiga inhibitor | AmpC detergent | AMA1 RON2 block | AmpC inh no detg
O=S(=O)(N/N=C\c1ccccc1O)c1ccc(Cl)cc1 | 26.6 | n | n | n | n | n
COc1ccc(C(=O)CC(=O)C(=O)Nc2ccc(OC)c(Cl)c2)cc1 | 17 | n | n | n | n | u
CN(C(=O)COC(=O)c1ccc(Cl)nc1)c1c(N)n(Cc2ccccc2)c(=O)[nH]c1=O | x | n | x | n | n | n
CC(C)(C)NC(=O)Cn1nnc(-c2ccc(OCc3c(F)cccc3Cl)cc2)n1 | 13 | n | n | n | n | n
Fc1ccc(C2CCCN2Cc2nc(Cc3ccccc3F)no2)cc1 (centres undefined) | 13 | n | n | n | n | n
COc1cccc(OCc2nnc(SC)n2C)c1 | 32.2 | n | n | n | n | n
COC(=O)c1c(C)[nH]c(C=O)c1-c1ccccc1 | 30 | n | 62 | n | n | n
COc1c(C)cccc1C(=O)Nc1ccc(CN2CCCCC2)cc1 | 37 | n | n | n | n | n
Cc1ccc(OCC(=O)Nc2ccc3c(c2)OCO3)c(C)c1 | n | n | n | n | n | n
Cc1ccc2nc(SCn3nnc4ccccc4c3=O)[nH]c2c1 | 65.2 | n | 98.3 | n | n | n
O=C(CSCc1cccc(Br)c1)N=Nc1c(O)[nH]c2ccccc12 | n | n | n | u | n | n
CC1CCC(NC(=O)Nc2cccs2)CC1 (centres undefined) | 24 | n | 44 | n | n | n
COc1ccc(NC(=O)CSc2nnnn2C2CC3C=CC2C3)cc1 (centres undefined) | 20 | n | n | n | n | n
COc1ccc(-n2nc3c(c2NC(=O)CCCCl)CSC3)cc1 | 16 | n | n | u | n | n
Cc1cc(NC(=O)c2cc(CC(C)C)on2)no1 | 42.9 | n | 81.4 | u | n | n
COc1ccccc1NC(=O)Nc1ccc(-n2ccc(C(F)(F)F)n2)cc1 | 42.3 | n | 123.2 | n | n | n
CCN(CC)c1ccc(C2NC(=O)c3ccccc3N2)cc1 (centres undefined) | x | x | x | x | n | x
O=c1c2c3c(sc2nc2sc(CN4CCOCC4)cn12)CCCC3 | 18 | n | + | n | n | n
COc1ccc(C)cc1NC(=O)COC(=O)C1COc2ccccc2O1 (centres undefined) | x | n | x | x | n | n
O=C(/C(Cl)=C/Nc1ccc(Br)cn1)C(F)(F)F | 16 | n | n | u | n | n[11.4 µM]
COc1cccc(N2CC(NC(=O)c3ccc4c(c3)OCO4)CC2=O)c1 (centres undefined) | x | x | x | n | x | x
O=C(CSCC(=O)N1CCCCC1)Nc1nc(-c2cccs2)cs1 | 20 | n | n | n | n | n
Cc1ccc(NC(=O)NCc2cccnc2)cc1Cl | 32.1 | n | 38.5 | u | n | n
Cc1ccc(N(CC(=O)N2CCN(c3ccccc3)CC2)S(=O)(=O)c2c(C)noc2C)cc1 | x | x | x | n | x | x
COc1ccccc1NC(=O)C(=O)NNC(=O)COc1ccc2ccccc2c1 | n | n | n | n | x | n
SMILES | CHX counter | SARS PLpro yeast | Shiga inhibitor | AmpC detergent | AMA1 RON2 block | AmpC inh no detg
COCCN1C(=O)C(=O)/C(=C(/O)c2ccc(S(=O)(=O)N3CCOCC3)cc2)C1c1cccc(O)c1 (centres undefined) | n | n | n | n | n | n
CCCCn1c(O)c(C(C)=Nc2c(C)n(C)n(-c3ccccc3)c2=O)c(=O)[nH]c1=O | n | n | n | u | n | n
CN(C)/C=C/C(=O)c1cccc(Cl)c1 | 16.5 | n | n | n | n | n
CCn1cc(SCC(=O)N2CCOCC2)c2ccccc21 | 30 | n | 68 | u | n | n
COc1ccc(C(Nc2ccc(S(=O)(=O)N3CCOCC3)cc2)C(=O)NCCC(C)C)cc1OC (centres undefined) | n | n | n | n | n | n
CC(C)c1ccc(NC(=S)Nc2ccc3cn[nH]c3c2)cc1 | 22 | n | 73 | n | n | n
COc1cccc(NC(=O)c2cccc3c(=O)c4c([nH]c23)CCCC4)c1 | x | x | x | n | x | x
O=C(C[n+]1ccc(CCSc2ccc(F)cc2)cc1)c1ccccc1 | n | n | n | n | n | n
Cn1c(-c2ccccc2)cnc1NCc1ccccc1O | x | x | x | n | x | x
C(=NOCc1ccccc1)c1ccccn1 | x | x | x | x | n | x
F/C(COc1ccc2c(c1)[nH]c1ccccc12)=C1/CN2CCC1CC2 | 36.0 | x | 57.1 | x | x | x
Cc1nn(-c2ccc(Cl)c(Cl)c2)c(=O)c2ccccc12 | n | n | n | n | n | n
COCCn1c(C)cc(C(=O)COC(=O)c2n[nH]c3ccccc23)c1C | 11 | u | n | n | n | n
